Test results taken from the supplement of paper PMC4466140.

Target: AgAbp1
Experiment: SPOT peptide array binding signal intensity (averaged, normalized) (arbitrary units (background-subtracted, floor 0; scale differs between SH3 domains)); higher = stronger binding of the SH3 domain to the peptide
Summary of the method: (§1)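 GST-fused SH3 domains, from four yeast species, were produced in E. coli BL21(DE3) and captured on glutathione Sepharose. Membranes of cellulose carrying synthetic 15-mer peptides, in which cysteines had been replaced by serines, were exposed to each domain at 10 μg/ml overnight at 4°C in TBS-based blocking buffer. After anti-GST antibody, an HRP anti-mouse secondary and luminol, spots were imaged and quantified using Genespotter. Binding signal is normalized and background-subtracted spot intensity, averaged over replicates, in arbitrary units that differ between domains.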

Binder | SPOT peptide array binding signal intensity
FLIKFTPKFPQSIDH | 11

Target: AgBbc1
Experiment: as above
Summary of the method: as §1

Binder | SPOT peptide array binding signal intensity
FLIKFTPKFPQSIDH | 89.8

Target: AgBem1-D1
Experiment: as above
Summary of the method: as §1

Binder | SPOT peptide array binding signal intensity
FLIKFTPKFPQSIDH | 681

Target: AgBzz1-D1
Experiment: as above
Summary of the method: as §1

Binder | SPOT peptide array binding signal intensity
FLIKFTPKFPQSIDH | 120

Target: AgBzz1-D2
Experiment: as above
Summary of the method: as §1

Binder | SPOT peptide array binding signal intensity
FLIKFTPKFPQSIDH | 229

Target: AgCyk3
Experiment: as above
Summary of the method: as §1

Binder | SPOT peptide array binding signal intensity
FLIKFTPKFPQSIDH | 165

Target: AgFus1
Experiment: as above
Summary of the method: as §1

Binder | SPOT peptide array binding signal intensity
FLIKFTPKFPQSIDH | 1690

Target: AgHof1
Experiment: as above
Summary of the method: as §1

Binder | SPOT peptide array binding signal intensity
FLIKFTPKFPQSIDH | 45

Target: AgHse1
Experiment: as above
Summary of the method: as §1

Binder | SPOT peptide array binding signal intensity
FLIKFTPKFPQSIDH | 1660

Target: AgLsb1
Experiment: as above
Summary of the method: as §1

Binder | SPOT peptide array binding signal intensity
FLIKFTPKFPQSIDH | 2.5

Target: AgLsb4
Experiment: as above
Summary of the method: as §1

Binder | SPOT peptide array binding signal intensity
FLIKFTPKFPQSIDH | 1180

Target: AgMyo5
Experiment: as above
Summary of the method: as §1

Binder | SPOT peptide array binding signal intensity
FLIKFTPKFPQSIDH | 1.5

Target: AgNbp2
Experiment: as above
Summary of the method: as §1

Binder | SPOT peptide array binding signal intensity
FLIKFTPKFPQSIDH | 669

Target: AgRvs167
Experiment: as above
Summary of the method: as §1

Binder | SPOT peptide array binding signal intensity
FLIKFTPKFPQSIDH | 15

Target: AgSho1
Experiment: as above
Summary of the method: as §1

Binder | SPOT peptide array binding signal intensity
FLIKFTPKFPQSIDH | 814

Target: AgSla1-D1-D2
Experiment: as above
Summary of the method: as §1

Binder | SPOT peptide array binding signal intensity
FLIKFTPKFPQSIDH | 524

Target: AgSla1-D3
Experiment: as above
Summary of the method: as §1

Binder | SPOT peptide array binding signal intensity
FLIKFTPKFPQSIDH | 33.8

Target: CaAbp1-D1
Experiment: as above
Summary of the method: as §1

Binder | SPOT peptide array binding signal intensity
FLIKFTPKFPQSIDH | 172

Target: CaAbp1-D2
Experiment: as above
Summary of the method: as §1

Binder | SPOT peptide array binding signal intensity
FLIKFTPKFPQSIDH | 120

Target: CaBbc1
Experiment: as above
Summary of the method: as §1

Binder | SPOT peptide array binding signal intensity
FLIKFTPKFPQSIDH | 75

Target: CaBem1-D1
Experiment: as above
Summary of the method: as §1

Binder | SPOT peptide array binding signal intensity
FLIKFTPKFPQSIDH | 103

Target: CaBzz1-D1
Experiment: as above
Summary of the method: as §1

Binder | SPOT peptide array binding signal intensity
FLIKFTPKFPQSIDH | 819

Target: CaBzz1-D2
Experiment: as above
Summary of the method: as §1

Binder | SPOT peptide array binding signal intensity
FLIKFTPKFPQSIDH | 281

Target: CaCyk3
Experiment: as above
Summary of the method: as §1

Binder | SPOT peptide array binding signal intensity
FLIKFTPKFPQSIDH | 136

Target: CaFus1
Experiment: as above
Summary of the method: as §1

Binder | SPOT peptide array binding signal intensity
FLIKFTPKFPQSIDH | 3550

Target: CaHof1
Experiment: as above
Summary of the method: as §1

Binder | SPOT peptide array binding signal intensity
FLIKFTPKFPQSIDH | 6.5

Target: CaHse1
Experiment: as above
Summary of the method: as §1

Binder | SPOT peptide array binding signal intensity
FLIKFTPKFPQSIDH | 588

Target: CaLsb1
Experiment: as above
Summary of the method: as §1

Binder | SPOT peptide array binding signal intensity
FLIKFTPKFPQSIDH | 10

Target: CaLsb4
Experiment: as above
Summary of the method: as §1

Binder | SPOT peptide array binding signal intensity
FLIKFTPKFPQSIDH | 299

Target: CaMyo5
Experiment: as above
Summary of the method: as §1

Binder | SPOT peptide array binding signal intensity
FLIKFTPKFPQSIDH | 94

Target: CaNbp2
Experiment: as above
Summary of the method: as §1

Binder | SPOT peptide array binding signal intensity
FLIKFTPKFPQSIDH | 1020

Target: CaRvs167
Experiment: as above
Summary of the method: as §1

Binder | SPOT peptide array binding signal intensity
FLIKFTPKFPQSIDH | 651

Target: CaRvs167-3
Experiment: as above
Summary of the method: as §1

Binder | SPOT peptide array binding signal intensity
FLIKFTPKFPQSIDH | 2160

Target: CaSho1
Experiment: as above
Summary of the method: as §1

Binder | SPOT peptide array binding signal intensity
FLIKFTPKFPQSIDH | 2110

Target: CaSla1-D1-D2
Experiment: as above
Summary of the method: as §1

Binder | SPOT peptide array binding signal intensity
FLIKFTPKFPQSIDH | 43

Target: CaSla1-D3
Experiment: as above
Summary of the method: as §1

Binder | SPOT peptide array binding signal intensity
FLIKFTPKFPQSIDH | 585

Target: ScAbp1
Experiment: as above
Summary of the method: as §1

Binder | SPOT peptide array binding signal intensity
FLIKFTPKFPQSIDH | 7
